Experimental data published in PubChem BioAssay AID1159580 (chemical genetic matrix, 2015).
Hit rate of the full screen: of about 5,500 compounds, about 2,000 (36%) were called active. Not shown: some 18% with an inconclusive outcome. No stated cut-off is given here; in the data, active means normalized growth mostly below about 0.91 (no sharp cut-off); inconclusive means no clear call, values can overlap the other calls; inactive means mostly above about 0.92. This is one part of the list.

Assay: chemical genetic growth profiling, strain panel (AID 1159580);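 further: tested at 20 µM; growth read once vehicle control cultures reached saturation at 30 °C; 1 = growth at the plate median or of vehicle wells; lower values mean less growth of the strain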
Settings: growth OD

Measured: normalized growth

O=C1c2ccccc2-c2cccc3cccc1c23
inactive: S. cerevisiae deletion strains, locus YAL021C, strain ccr4, hits give low values 0.946 | S. cerevisiae deletion strains, locus YAL030W, strain snc1, hits give low values 0.954 | S. cerevisiae deletion strains, locus YBR171W, strain sec66, hits give low values 0.964 | S. cerevisiae deletion strains, locus YCR088W, strain abp1, hits give low values 1.01 | S. cerevisiae deletion strains, locus YDL005C, strain med2, hits give low values 0.961 | S. cerevisiae deletion strains, locus YDL040C, strain nat1, hits give low values 0.974 | S. cerevisiae deletion strains, locus YDR001C, strain nth1, hits give low values 0.988 | S. cerevisiae deletion strains, locus YDR069C, strain doa4, hits give low values 0.905 | S. cerevisiae deletion strains, locus YDR159W, strain sac3, hits give low values 0.881 | S. cerevisiae deletion strains, locus YDR297W, strain sur2, hits give low values 0.965 | S. cerevisiae deletion strains, locus YDR334W, strain swr1, hits give low values 0.923 | S. cerevisiae deletion strains, locus YDR335W, strain msn5, hits give low values 0.952 | S. cerevisiae deletion strains, locus YEL003W, strain gim4, hits give low values 0.967 | S. cerevisiae deletion strains, locus YEL037C, strain rad23, hits give low values 0.945 | S. cerevisiae deletion strains, locus YEL061C, strain CIN8 (second series), hits give low values 0.953 | S. cerevisiae deletion strains, locus YER015W, strain faa2, hits give low values 0.939 | S. cerevisiae deletion strains, locus YER016W, strain bim1, hits give low values 0.977 | S. cerevisiae deletion strains, locus YER111C, strain swi4, hits give low values 0.968 | S. cerevisiae deletion strains, locus YGL167C, strain pmr1, hits give low values 0.97 | S. cerevisiae deletion strains, locus YGL227W, strain vid30, hits give low values 0.99 | S. cerevisiae deletion strains, locus YHR027C, strain rpn1, hits give low values 0.956 | S. cerevisiae deletion strains, locus YJL115W, strain asf1, hits give low values 0.91 | S. cerevisiae deletion strains, locus YJL129C, strain trk1, hits give low values 1.02 | S. cerevisiae deletion strains, locus YJL154C, strain vps35, hits give low values 0.988 | S. cerevisiae deletion strains, locus YKR026C, strain gcn3, hits give low values 0.965 | S. cerevisiae deletion strains, locus YKR091W, strain srl3, hits give low values 0.977 | S. cerevisiae deletion strains, locus YLL026W, hits give low values 0.932 | S. cerevisiae deletion strains, locus YLL041C, strain sdh2, hits give low values 0.994 | S. cerevisiae deletion strains, locus YLR342W, strain FKS1, hits give low values 0.966 | S. cerevisiae deletion strains, locus YLR357W, strain rsc2, hits give low values 0.985 | S. cerevisiae deletion strains, locus YLR370C, strain arc18, hits give low values 0.931 | S. cerevisiae deletion strains, locus YLR384C, strain iki3, hits give low values 0.978 | S. cerevisiae deletion strains, locus YML120C, strain ndi1, hits give low values 0.949 | S. cerevisiae deletion strains, locus YMR125W, strain sto1, hits give low values 0.9 | S. cerevisiae deletion strains, locus YMR129W, hits give low values 0.973 | S. cerevisiae deletion strains, locus YMR205C, strain PFK2, hits give low values 0.935 | S. cerevisiae deletion strains, locus YMR231W, strain pep5, hits give low values 0.954 | S. cerevisiae deletion strains, locus YNL209W, strain ssb2, hits give low values 0.928 | S. cerevisiae deletion strains, locus YNL322C, strain KRE1 (second series), hits give low values 0.966 | S. cerevisiae deletion strains, locus YNR049C, strain mso1, hits give low values 0.986 | S. cerevisiae deletion strains, locus YOR001W, strain rrp6, hits give low values 0.911 | S. cerevisiae deletion strains, locus YOR080W, strain dia2, hits give low values 0.981 | S. cerevisiae deletion strains, locus YOR265W, strain rbl2, hits give low values 0.967 | S. cerevisiae deletion strains, locus YPL240C, strain hsp82, hits give low values 0.979
active: S. cerevisiae deletion strains, locus YAL026C, strain drs2, hits give low values 0.896 | S. cerevisiae deletion strains, locus YBL061C, strain skt5, hits give low values 0.88 | S. cerevisiae deletion strains, locus YBR009C, strain hhf1, hits give low values 0.849 | S. cerevisiae deletion strains, locus YBR023C, strain chs3, hits give low values 0.855 | S. cerevisiae deletion strains, locus YBR231C, strain swc5, hits give low values 0.78 | S. cerevisiae deletion strains, locus YBR279W, strain paf1, hits give low values 0.884 | S. cerevisiae deletion strains, locus YCL011C, strain gbp2, hits give low values 0.874 | S. cerevisiae deletion strains, locus YCL016C, strain dcc1, hits give low values 0.823 | S. cerevisiae deletion strains, locus YCL061C, strain MRC1, hits give low values 0.867 | S. cerevisiae deletion strains, locus YCL069W, strain vba3, hits give low values 0.924 | S. cerevisiae deletion strains, locus YDR137W, strain rgp1, hits give low values 0.756 | S. cerevisiae deletion strains, locus YDR195W, strain ref2 1.44 [resistant] | S. cerevisiae deletion strains, locus YDR392W, strain spt3, hits give low values 0.483 | S. cerevisiae deletion strains, locus YER155C, strain BEM2 (second series), hits give low values 0.716 | S. cerevisiae deletion strains, locus YFR010W, strain ubp6, hits give low values 0.833 | S. cerevisiae deletion strains, locus YGL173C, strain kem1, hits give low values 0.853 | S. cerevisiae deletion strains, locus YGL240W, strain doc1, hits give low values 0.868 | S. cerevisiae deletion strains, locus YGL253W, strain hxk2, hits give low values 0.822 | S. cerevisiae deletion strains, locus YHR013C, strain ard1, hits give low values 0.737 | S. cerevisiae deletion strains, locus YHR142W, strain chs7, hits give low values 0.62 | S. cerevisiae deletion strains, locus YJL092W, strain hpr5, hits give low values 0.899 | S. cerevisiae deletion strains, locus YJL095W, strain BCK1 (second series), hits give low values 0.854 | S. cerevisiae deletion strains, locus YJL164C, strain tpk1, hits give low values 0.868 | S. cerevisiae deletion strains, locus YJL166W, strain qcr8, hits give low values 0.841 | S. cerevisiae deletion strains, locus YKL160W, strain elf1, hits give low values 0.829 | S. cerevisiae deletion strains, locus YLL001W, strain dnm1, hits give low values 0.89 | S. cerevisiae deletion strains, locus YLR027C, strain aat2, hits give low values 0.875 | S. cerevisiae deletion strains, locus YLR221C, strain rsa3, hits give low values 0.875 | S. cerevisiae deletion strains, locus YLR258W, strain gsy2, hits give low values 0.9 | S. cerevisiae deletion strains, locus YLR262C, strain YPT6 (second series), hits give low values 0.747 | S. cerevisiae deletion strains, locus YLR320W, strain mms22, hits give low values 0.714 | S. cerevisiae deletion strains, locus YMR058W, strain fet3, hits give low values 0.746 | S. cerevisiae deletion strains, locus YNL071W, strain lat1, hits give low values 0.685 | S. cerevisiae deletion strains, locus YNL248C, strain rpa49, hits give low values 0.677 | S. cerevisiae deletion strains, locus YOR070C, strain gyp1, hits give low values 0.904 | S. cerevisiae deletion strains, locus YOR083W, strain WHI5, hits give low values 0.786 | S. cerevisiae deletion strains, locus YOR106W, strain vam3, hits give low values 0.693 | S. cerevisiae deletion strains, locus YOR270C, strain vph1, hits give low values 0.341 | S. cerevisiae deletion strains, locus YOR290C, strain snf2, hits give low values 0.856 | S. cerevisiae deletion strains, locus YPL051W, strain arl3, hits give low values 0.739 | S. cerevisiae deletion strains, locus YPL078C, strain atp4, hits give low values 0.787 | S. cerevisiae deletion strains, locus YPL106C, strain sse1, hits give low values 0.74

O=S(=O)(O)c1cccc2cccc(Cl)c12
inactive: S. cerevisiae deletion strains, locus YAL013W, strain DEP1, hits give low values 1.01 | S. cerevisiae deletion strains, locus YBR229C, strain ROT2, hits give low values 1.01 | S. cerevisiae deletion strains, locus YDL101C, strain DUN1, hits give low values 0.984 | S. cerevisiae deletion strains, locus YDR150W, strain NUM1, hits give low values 0.93 | S. cerevisiae deletion strains, locus YEL061C, strain CIN8, hits give low values 0.998 | S. cerevisiae deletion strains, locus YGR078C, strain PAC10, hits give low values 1 | S. cerevisiae deletion strains, locus YHR030C, strain SLT2, hits give low values 0.985 | S. cerevisiae deletion strains, locus YHR087W, strain rtc3, hits give low values 1.06 | S. cerevisiae deletion strains, locus YJL187C, strain SWE1, hits give low values 1 | S. cerevisiae deletion strains, locus YJR043C, strain POL32, hits give low values 0.993 | S. cerevisiae deletion strains, locus YJR075W, strain HOC1, hits give low values 0.999 | S. cerevisiae deletion strains, locus YLR039C, strain RIC1, hits give low values 0.996 | S. cerevisiae deletion strains, locus YLR058C, strain SHM2 (second series), hits give low values 1.01 | S. cerevisiae deletion strains, locus YLR085C, strain ARP6, hits give low values 1.03 | S. cerevisiae deletion strains, locus YLR262C, strain YPT6, hits give low values 1.01 | S. cerevisiae deletion strains, locus YML094W, strain GIM5, hits give low values 1.03 | S. cerevisiae deletion strains, locus YMR219W, strain ESC1, hits give low values 1.02 | S. cerevisiae deletion strains, locus YMR263W, strain SAP30, hits give low values 1.01 | S. cerevisiae deletion strains, locus YMR307W, strain GAS1, hits give low values 0.996 | S. cerevisiae deletion strains, locus YNL153C, strain GIM3, hits give low values 0.999 | S. cerevisiae deletion strains, locus YNL298W, strain CLA4 (second series), hits give low values 1.02 | S. cerevisiae deletion strains, locus YNL322C, strain KRE1, hits give low values 1 | S. cerevisiae deletion strains, locus YNR030W, strain Alg12, hits give low values 1.03 | S. cerevisiae deletion strains, locus YPL055C, strain LGE1, hits give low values 1.02 | S. cerevisiae deletion strains, locus YPL241C, strain CIN2, hits give low values 1.01 | S. cerevisiae deletion strains, locus YPR135W, strain CTF4, hits give low values 0.973 | S. cerevisiae strains, strain wild type, hits give low values 0.984
